Source: PubChem BioAssay AID602474 (National Center for Advancing Translational Sciences (NCATS), 2012)
Records with an inconclusive call do not appear. Active and inactive are the calls of the source. Calls follow the shape of the dose curve; as a rule, active = well fitted inhibition curve with a large enough effect; inconclusive = small, poorly fitted or top-dose-only effect; inactive = no such curve, though single readings can be large or run the other way.

Each molecule was assayed against Luciferin 4-monooxygenase (Photinus pyralis) (UniProt P08659) (assay: FLuc inhibitory activity for the follow-up compounds in a biochemical assay with a commercial detection reagent - BriteliteTM Plus (PerkinElmer)). Settings: purified FLuc, Britelite Plus luminescence; series mostly up to 38.3 µM; activity change, negative = inhibition: at the top concentration.
Source text: NCGC Assay Overview: Firefly (Photinus pyralis) luciferase is one of the most commonly used transcriptional reporters. It is considered one of the more dynamically responsive reporters - that is, responsive to changes in reporter transcription - as it requires no post-translational modifications and is enzymatically active directly after protein synthesis (Wood, 1998). With no endogenous expression in mammalian cells and without the requirement of external excitation, it offers very little background signal, thus generally providing excellent signal to background for most assays. Previous profiling work to determine the prevalence of compounds that affect FLuc enzymatic activity (PubChem AID 411) identified that ~3% of the MLSMR library (then at ~72K) inhibited FLuc (Auld et al., 2008). […] Of the compounds identified in this profile that inhibited FLuc, 151 compounds were selected for further analysis, in an effort to better understand their mode of inhibiting FLuc. The assay described here was to determine the activity of the compounds in a FLuc assay that used a commercial formulation of detection reagent (BriteliteTM Plus; PerkinElmer).
NCGC Assay Protocol Summary: Reagents: Britelite Plus detection reagent; 50mM Tris acetate, pH 7.5; 10nM P. pyralis luciferase (Sigma #L9506) Control compounds used were two known firefly luciferase inhibitors (3-(5-(3-chlorophenyl)-1,2,4-oxadiazol-3-yl)benzoic acid and 5-(2-fluorophenyl)-3-phenyl-1,2,4-oxadiazole), and DMSO. Assay Summary: Three microliters of buffer containing firefly luciferase (final concentrations: 50mM Tris acetate, 10nM P. pyralis luciferase) are dispensed into each well of a Greiner white, solid-bottom 1536-well format plate using a flying reagent dispenser (FRD). These assay plates were then treated with 23nL of compound or DMSO using a Kalypsys pin tool, which allows for delivery of a 12-point intraplate titration of each compound to the assay plate (quantitative HTS), with final compound concentrations ranging from approximately ~38uM to 0.2nM. Three microliters of 2X Britelite Plus detection reagent was then delivered by FRD to each well. Luciferase activity was then measured using a ViewLux CCD imager (PerkinElmer), with an average exposure time of 2-30 seconds (2X binning, medium/high gain).

Luciferin 4-monooxygenase (Photinus pyralis), sequence (P08659 whole entry, looked up): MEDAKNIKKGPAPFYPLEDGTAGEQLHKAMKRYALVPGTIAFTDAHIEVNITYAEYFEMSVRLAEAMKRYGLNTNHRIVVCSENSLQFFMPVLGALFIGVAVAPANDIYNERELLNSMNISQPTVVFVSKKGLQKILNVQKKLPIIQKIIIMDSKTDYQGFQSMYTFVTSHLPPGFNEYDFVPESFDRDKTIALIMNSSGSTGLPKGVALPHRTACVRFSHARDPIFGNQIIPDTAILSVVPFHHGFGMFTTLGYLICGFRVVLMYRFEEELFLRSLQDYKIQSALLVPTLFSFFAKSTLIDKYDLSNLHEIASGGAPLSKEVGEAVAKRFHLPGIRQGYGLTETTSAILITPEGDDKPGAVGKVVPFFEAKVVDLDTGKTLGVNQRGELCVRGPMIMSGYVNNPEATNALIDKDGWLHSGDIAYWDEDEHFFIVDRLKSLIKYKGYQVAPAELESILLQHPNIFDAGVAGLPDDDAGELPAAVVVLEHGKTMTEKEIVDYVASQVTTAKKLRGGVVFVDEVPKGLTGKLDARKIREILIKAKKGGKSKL

Structure (SMILES)	Potency	activity change, negative = inhibition
CC(C)c1ccc(-c2nc3ccccc3s2)cc1	22.5 nM (active)	–
COc1ccc2nc(NC(=O)c3ccco3)sc2c1	1590 nM (active)	–
O=C(O)c1ccc(NC(=O)c2ccccc2NC(=O)c2ccccc2Br)cc1	–	-11.6% (inactive)
CCOc1ccc2nc(NC(=O)c3cc([N+](=O)[O-])ccc3N3CCOCC3)sc2c1	–	-22.5% (inactive)
O=C(Nc1ccccc1C(=O)O)c1cccc(S(=O)(=O)Nc2ccc(Br)cc2)c1	–	14% (inactive)
Cc1ccc(C(=O)Nc2cccc(C(=O)O)c2)cc1S(=O)(=O)N1CCCC1	2250 nM (active)	–
COc1ccc2nc(NC(=O)C3CCN(S(=O)(=O)c4cccs4)CC3)sc2c1	–	-1.3% (inactive)
O=C(Nc1cccc(-c2nc3ccccc3s2)c1)C1=COCCO1	–	-15% (inactive)
Cc1ccc(S(=O)(=O)N2CCOCC2)cc1C(=O)Nc1ccccc1C(=O)O	–	-25.2% (inactive)
Cc1cccc(C(=O)Nc2ccc(-c3nc4ccccc4s3)cc2Cl)c1	–	-20.5% (inactive)
Nc1cccc(-c2nc3ccc(N)cc3s2)c1	798 nM (active)	–
COc1cc(OC)cc(C(=O)Nc2ccc(-c3nc4ccccc4s3)c(C)c2)c1	113 nM (active)	–
O=C(O)c1cccc(NC(=O)c2ccc(COc3ccc(Cl)cc3)cc2)c1	–	8.38% (inactive)
CN(C)S(=O)(=O)c1ccc(C(=O)Nc2ccccc2C(=O)O)cc1	–	-14.3% (inactive)
CC(=O)Nc1cccc(-c2nc3ccccc3s2)c1C	–	-17.2% (inactive)
CCn1c(C)nc2cc(-c3nc4n(n3)Cc3ccccc3-4)ccc21	71.1 nM (active)	–
COc1ccc(C(=O)Nc2ccccc2C(=O)N/N=C/c2ccc(O)c(OC)c2)cc1	2 nM (active)	–
Cc1ccc2nc(-c3ccc(NC(=O)CN4CCN(C(=O)c5ccco5)CC4)cc3)sc2c1	798 nM (active)	–
COc1ccc2nc(NC(=O)c3ccc([N+](=O)[O-])o3)sc2c1	3560 nM (active)	–
O=C(Nc1cccc(-c2nc3ccccc3s2)c1)c1cc(-n2cnnc2)ccc1Cl	–	19.7% (inactive)

Structure (SMILES)	Potency	activity change, negative = inhibition
COc1ccc(-c2nc3ccccc3s2)cc1NC(=O)c1ccc(F)cc1	–	-25.6% (inactive)
COc1ccc2nc(NC(=O)c3cccs3)sc2c1	–	-16.2% (inactive)
CC(C)c1ccc(C(=O)Nc2ccc(-c3nc4ccccc4s3)c(Cl)c2)cc1	–	-49.5% (inactive)
CCOc1ccc2nc(NC(=O)Cc3cccs3)sc2c1	–	-11.8% (inactive)
O=C(Nc1ccc(-c2nc3ccccc3s2)cc1)C1=COCCO1	400 nM (active)	–
O=C(O)c1ccc(NC(=O)c2ccccc2NC(=O)c2ccccc2Cl)cc1	–	-8.33% (inactive)
O=C(O)c1cccc(NC(=O)c2cccc(NC(=O)C3CCCO3)c2)c1 (stereo not given)	11300 nM (active)	–
O=C(Nc1ccccc1C(=O)Nc1ccccc1C(=O)O)c1ccccc1	–	2.67% (inactive)
Cc1ccc(C(=O)Nc2cccc(C(=O)O)c2)cc1S(=O)(=O)N1CCCCC1	2830 nM (active)	–
Cc1ccc(S(=O)(=O)N2CCN(C(=O)c3ccccc3-c3nc4ccccc4s3)CC2)c(C)c1	–	14.2% (inactive)
COc1cc(OC)cc(C(=O)Nc2ccccc2-c2nc3ccccc3s2)c1	–	-29.1% (inactive)
CC(C)(C)C(=O)Nc1ccc(-c2nc3ccccc3s2)cc1	17.9 nM (active)	–
COc1ccccc1C(=O)Nc1ccc(C(=O)O)cc1	–	4.95% (inactive)
COc1ccc2nc(NC(=O)c3cnccn3)sc2c1	2000 nM (active)	–
COc1ccccc1C(=O)Nc1ccc(C(=O)Nc2ccccc2C(=O)O)cc1	–	14.6% (inactive)
COc1ccc(C(=O)Nc2ccccc2C(=O)Nc2ccc(C(=O)O)cc2)cc1	14200 nM (active)	–
CCOC(=O)N1CCN(CC(=O)Nc2nc3ccc(OC)cc3s2)CC1	–	4.35% (inactive)
Nc1ccc(C(=O)Nc2ccccc2C(=O)O)cc1	11300 nM (active)	–
Nc1ccc(-c2nc3ccc(C(=O)O)cc3s2)cc1	634 nM (active)	–
Cc1ccc(C(=O)Nc2cccc(C(=O)O)c2)cc1	2000 nM (active)	–
